In the supplement of paper PMC8728848:
Shown is part of a subset that was picked to be rich in the strongest signals.

B1: Spy 2007 (Streptococcus pyogenes), Q99XV3 (protein)
chain: MKKGFFLMAMVVSLVMIAGCDKSANPKQPTQGMSVVTSFYPMYAMTKEVSGDLNDVRMIQSGAGIHSFEPSVNDVAAIYDADLFVYHSHTLEAWARDLDPNLKKSKVDVFEASKPLTLDRVKGLEDMEVTQGIDPATLYDPHTWTDPVLAGEEAVNIAKELGRLDPKHKDSYTKNAKAFKKEAEQLTEEYTQKFKKVRSKTFVTQHTAFSYLAKRFGLKQLGISGISPEQEPSPRQLKEIQDFVKEYNVKTIFAEDNVNPKIAHAIAKSTGAKVKTLSPLEAAPSGNKTYLENLRANLEVLYQQLK
B2: Chaperone 60.2 (Mycobacterium tuberculosum), P9WPE7 (protein)
chain: MAKTIAYDEEARRGLERGLNALADAVKVTLGPKGRNVVLEKKWGAPTITNDGVSIAKEIELEDPYEKIGAELVKEVAKKTDDVAGDGTTTATVLAQALVREGLRNVAAGANPLGLKRGIEKAVEKVTETLLKGAKEVETKEQIAATAAISAGDQSIGDLIAEAMDKVGNEGVITVEESNTFGLQLELTEGMRFDKGYISGYFVTDPERQEAVLEDPYILLVSSKVSTVKDLLPLLEKVIGAGKPLLIIAEDVEGEALSTLVVNKIRGTFKSVAVKAPGFGDRRKAMLQDMAILTGGQVISEEVGLTLENADLSLLGKARKVVVTKDETTIVEGAGDTDAIAGRVAQIRQEIENSDSDYDREKLQERLAKLAGGVAVIKAGAATEVELKERKHRIEDAVRNAKAAVEEGIVAGGGVTLLQAAPTLDELKLEGDEATGANIVKVALEAPLKQIAFNSGLEPGVVAEKVRNLPAGHGLNAQTGVYEDLLAAGVADPVKVTRSALQNAASIAGLFLTTEAVVADKPEKEKASVPGGGDMGGMDF

Columns and labels:
Experiment in all cases: glycan array binding signal (z-score within array); higher = stronger binding
Details in all cases: glycan notation: IUPAC condensed, linker removed
[1] = target: Fuc(a1-2)Gal(b1-4)GlcNAc
In short: (§1)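 Columns mapping to the same glycan were averaged after glycan names were converted to IUPAC-condensed notation. The data come from 3228 arrays in the Consortium for Functional Glycomics database, limited to those with an available protein sequence. Binding is reported as a within-array Z-score averaged across arrays of one protein sequence and across linkers.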

[2] = target: Fuc(a1-3)[Gal3S(b1-4)]GlcNAc
In short: as §1

[3] = target: Fuc(a1-3)[Neu5Ac(a2-3)]Gal(b1-4)GlcNAc(b1-3)GalNAc
In short: as §1

[4] = target: Gal(a1-6)Glc
In short: as §1

[5] = target: Gal(b1-4)Glc
In short: as §1

[6] = target: Gal(b1-4)GlcNAc(b1-2)Man(a1-6)Man(b1-4)GlcNAc(b1-4)GlcNAc
In short: as §1

[7] = target: Gal3S(b1-3)[Fuc(a1-4)]GlcNAc
In short: as §1

[8] = target: Gal3S(b1-4)Glc
In short: as §1

[9] = target: Gal6S(b1-4)GlcNAc6S
In short: as §1

[10] = target: GalNAc(b1-4)GlcNAc(b1-2)Man(a1-3)[GalNAc(b1-4)GlcNAc(b1-2)Man(a1-6)]Man(b1-4)GlcNAc(b1-4)GlcNAc
In short: as §1

[11] = target: GlcNAc(a1-4)Gal(b1-4)GlcNAc(b1-3)Gal(b1-4)Glc
In short: as §1

[12] = target: GlcNAc(a1-4)Gal(b1-4)GlcNAc(b1-3)Gal(b1-4)[Fuc(a1-3)]GlcNAc(b1-3)Gal(b1-4)[Fuc(a1-3)]GlcNAc
In short: as §1

[13] = target: GlcNAc(b1-4)GlcNAc
In short: as §1

[14] = target: GlcNAc(b1-4)GlcNAc(b1-4)GlcNAc(b1-4)GlcNAc(b1-4)GlcNAc
In short: as §1

[15] = target: Kdn(a2-6)Gal(b1-4)GlcNAc
In short: as §1

[16] = target: Man(a1-2)Man(a1-3)[Man(a1-6)]Man(a1-6)[Man(a1-2)Man(a1-3)]Man(b1-4)GlcNAc(b1-4)GlcNAc
In short: as §1

[17] = target: Neu5Ac(a2-3)Gal(b1-3)GlcNAc6S
In short: as §1

[18] = target: Neu5Ac(a2-3)Gal(b1-3)[Neu5Ac(a2-6)]GalNAc
In short: as §1

[19] = target: Neu5Ac(a2-3)Gal(b1-4)Glc
In short: as §1

[20] = target: Neu5Ac(a2-3)Gal(b1-4)GlcNAc6S
In short: as §1

[21] = target: Neu5Ac(a2-3)Gal(b1-4)[Fuc(a1-3)]GlcNAc(b1-3)Gal(b1-4)GlcNAc
In short: as §1

[22] = target: Fuc(a1-2)Gal(b1-4)GlcNAc(b1-3)Gal(b1-4)GlcNAc(b1-3)Gal(b1-4)GlcNAc
In short: as §1

[23] = target: Fuc(a1-2)Gal(b1-4)GlcNAc6S
In short: as §1

[24] = target: Fuc(a1-2)[Gal(a1-3)]Gal
In short: as §1

[25] = target: Gal(a1-3)Gal(b1-4)[Fuc(a1-3)]GlcNAc
In short: as §1

[26] = target: Gal(b1-2)Gal
In short: as §1

[27] = target: Gal(b1-3)[Fuc(a1-4)]GlcNAc(b1-3)Gal(b1-4)GlcNAc
In short: as §1

[28] = target: Gal(b1-3)[Fuc(a1-4)]GlcNAc(b1-3)Gal(b1-4)[Fuc(a1-3)]GlcNAc
In short: as §1

[29] = target: Gal3S(b1-4)Glc6S
In short: as §1

[30] = target: Gal3S6S(b1-4)GlcNAc6S
In short: as §1

[31] = target: GlcNAc(b1-4)Gal(b1-4)GlcNAc
In short: as §1

[32] = target: Man(a1-2)Man(a1-3)[Man(a1-2)Man(a1-6)]Man
In short: as §1

[33] = target: Man(a1-2)Man(a1-3)[Man(a1-2)Man(a1-6)]Man(a1-6)[Man(a1-2)Man(a1-2)Man(a1-3)]Man
In short: as §1

[34] = target: Neu5Ac(a2-3)Gal(b1-4)[Fuc(a1-3)]GlcNAc(b1-3)Gal
In short: as §1

[35] = target: Neu5Ac(a2-3)Gal(b1-4)[Fuc(a1-3)]GlcNAc(b1-6)[Gal(b1-3)]GalNAc
In short: as §1

[36] = target: Neu5Ac(a2-6)Gal(b1-4)GlcNAc(b1-2)Man(a1-3)[GlcNAc(b1-2)Man(b1-4)GlcNAc(b1-2)Man(a1-6)]Man(b1-4)GlcNAc(b1-4)GlcNAc
In short: as §1

[37] = target: Neu5Ac(a2-8)Neu5Ac(a2-8)Neu5Ac(a2-3)Gal(b1-4)Glc
In short: as §1

Binder | glycan array binding signal (z-score) [1] | glycan array binding signal (z-score) [2] | glycan array binding signal (z-score) [3] | glycan array binding signal (z-score) [4] | glycan array binding signal (z-score) [5] | glycan array binding signal (z-score) [6] | glycan array binding signal (z-score) [7] | glycan array binding signal (z-score) [8] | glycan array binding signal (z-score) [9] | glycan array binding signal (z-score) [10] | glycan array binding signal (z-score) [11] | glycan array binding signal (z-score) [12] | glycan array binding signal (z-score) [13] | glycan array binding signal (z-score) [14] | glycan array binding signal (z-score) [15] | glycan array binding signal (z-score) [16] | glycan array binding signal (z-score) [17] | glycan array binding signal (z-score) [18] | glycan array binding signal (z-score) [19] | glycan array binding signal (z-score) [20] | glycan array binding signal (z-score) [21] | glycan array binding signal (z-score) [22] | glycan array binding signal (z-score) [23] | glycan array binding signal (z-score) [24] | glycan array binding signal (z-score) [25] | glycan array binding signal (z-score) [26] | glycan array binding signal (z-score) [27] | glycan array binding signal (z-score) [28] | glycan array binding signal (z-score) [29] | glycan array binding signal (z-score) [30] | glycan array binding signal (z-score) [31] | glycan array binding signal (z-score) [32] | glycan array binding signal (z-score) [33] | glycan array binding signal (z-score) [34] | glycan array binding signal (z-score) [35] | glycan array binding signal (z-score) [36] | glycan array binding signal (z-score) [37]
B1 | 0.299 | 0.277 | 5.41 | -0.074 | -0.461 | -0.392 | 3.35 | -0.543 | 5.95 | 3.5 | 0.12 | 3.22 | -0.446 | 4.65 | -0.715 | -0.649 | -0.663 | 1.08 | 0.127 | 1.47 | 0.479 | – | – | – | – | – | – | – | – | – | – | – | – | – | – | – | –
B2 | 1.32 | – | – | – | – | – | – | – | – | – | – | – | – | – | – | – | – | – | – | – | – | -0.159 | 4.33 | -0.04 | -0.652 | -0.591 | 3.11 | -0.254 | 4.1 | 3.22 | -0.93 | 1.47 | -1.16 | -0.716 | -0.295 | 3.89 | -0.208
